Only some compounds are listed: those with a hit (about 6.6% of all), similar ones and a draw of the others.
GDH-TPI counter-1 = GDH-TPI coupling enzyme inhibitors, primary screen, artefact control for M. tuberculosis FBA inhibitor project, biochemical, absorbance, full deck. GDH-TPI coupled enzyme counterscreen, NADH absorbance. inhibition, % at 4.8 µM. actives 1.2% (n = 360,000); in the data active = inhibition above about 30%;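 note: 0% = DMSO wells and 100% = wells lacking the enzyme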
FBA Mtb inh = Mtb FBA enzyme inhibitors, primary screen, biochemical, fluorescence, strain H37Rv. Fructose-bisphosphate aldolase (Mycobacterium tuberculosis (strain ATCC 25618 / H37Rv)), …. purified M. tuberculosis FBA, fluorescence read-out. inhibition, % at 1 µM. actives 2.3% (n = 360,000); in the data active = inhibition above about 27%;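 note: 0% = vehicle and 100% = reference inhibitor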
Target sequence (P9WQA3 whole entry, looked up): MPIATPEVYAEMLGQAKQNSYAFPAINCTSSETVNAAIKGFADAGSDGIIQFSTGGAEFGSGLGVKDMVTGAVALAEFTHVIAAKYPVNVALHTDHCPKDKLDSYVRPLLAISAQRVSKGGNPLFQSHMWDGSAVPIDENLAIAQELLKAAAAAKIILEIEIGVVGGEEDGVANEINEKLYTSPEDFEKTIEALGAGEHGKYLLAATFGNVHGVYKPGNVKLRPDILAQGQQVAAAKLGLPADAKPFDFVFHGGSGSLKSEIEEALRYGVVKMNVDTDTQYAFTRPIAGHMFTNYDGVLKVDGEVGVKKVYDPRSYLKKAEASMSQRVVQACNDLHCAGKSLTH
BoNT A protease = BoNT/A light chain protease inhibitors, primary screen, biochemical, flow cytometry, MLPCN library. multiplex microsphere protease substrate cleavage. inhibition, % at 10 µM. actives 0.17% (n = 360,000). AID 588499, 2011; note: plate controls were buffer without enzyme for full effect and enzyme alone for no effect
BoNT F protease = BoNT/F light chain protease inhibitors, primary screen, biochemical, flow cytometry, MLPCN library; AID 588497, 2011; actives 0.22% (n = 360,000); inhibition, % at 10 µM; Multiplex microsphere protease cleavage assay; in the data active = inhibition above about 35%, passing the limit was not always enough; note: plate controls were buffer without enzyme for full effect and enzyme alone for no effect
Autofluor counter = counter-screen for toxin protease inhibitors: compound fluorescence | compound autofluorescence counterscreen, microsphere flow cytometry; stronger effect = higher value | AID 624483 | actives 3.1% (n = 360,000) | fluorescence intensity (no concentration beside the values); in the data active = fluorescence intensity above about 16000
Anthrax LF prot = Bacillus anthracis LF protease inhibitors, primary screen, biochemical, multiplex microsphere, MLPCN library; Lethal factor (Bacillus anthracis), P15917; multiplex microsphere protease cleavage assay; AID 588501, 2011; inhibition, % at 10 µM; actives 0.12% (n = 360,000); note: plate controls were buffer without enzyme for full effect and enzyme alone for no effect
Mtb FBA inh conf = M. tuberculosis aldolase blockers, biochemical, fluorescence, strain H37Rv, confirmation | shares compounds with FBA Mtb inh | purified M. tuberculosis FBA, fluorescence read-out | inhibition, % at 1 µM | actives 78% (n = 5,600) | AID 651616, 2012; in the data active = inhibition above about 27%;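 note: 0% = vehicle wells and 100% = reference inhibitor wells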
GDH-TPI counter-2 = GDH-TPI coupling enzyme inhibitors, artefact control for M. tuberculosis FBA inhibitor project, biochemical, fluorescence, high throughput | shares compounds with FBA Mtb inh | GDH-TPI coupled enzyme counterscreen | inhibition, % at 1 µM | actives 81% (n = 5,600); in the data active = inhibition above about 10%
* = called active by the depositor. Cut-off read from the data, not from the text of the source, unless noted: active = inhibition above about 30%; inconclusive = no clear call, values can overlap the other calls; inactive = below that.

What do the screens show for `O=C(NCc1ccncc1)c1cn(-c2ccccc2)nc1-c1cccnc1`?
GDH-TPI counter-1: -1; FBA Mtb inh: 7; BoNT A protease: 0; BoNT F protease: -1; Autofluor counter: 4307; Anthrax LF prot: 1

How did Cc1cc(-n2c(C)cc(C(=O)CSc3ccc4c(c3)OCCO4)c2C)no1 do in these assays?
GDH-TPI counter-1: 6; FBA Mtb inh: -9; BoNT A protease: -1; BoNT F protease: 0; Autofluor counter: 4016; Anthrax LF prot: -2

What do the screens show for `CCN1CCSc2ccc(C(=O)NCc3ccc(OC(C)C)cc3)cc21`?
GDH-TPI counter-1: 15; FBA Mtb inh: 42*; BoNT A protease: -1; BoNT F protease: 6; Autofluor counter: 6592; Anthrax LF prot: -5; Mtb FBA inh conf: 81*; GDH-TPI counter-2: 56*

What do the screens show for `Cc1c(CC(=O)NCCC(C)C)c(=O)oc2cc3c(cc12)CCC(C)(C)O3`?
GDH-TPI counter-1: 6; FBA Mtb inh: 42*; BoNT A protease: 2; BoNT F protease: -12; Autofluor counter: 3670; Anthrax LF prot: -8; Mtb FBA inh conf: 90*; GDH-TPI counter-2: 71*

What do the screens show for `CCc1ccc(Nc2n[n+](-c3ccccc3)c(-c3ccc(N(CC)CC)cc3)s2)cc1`?
GDH-TPI counter-1: 8; FBA Mtb inh: 51*; BoNT A protease: 23; BoNT F protease: -27; Autofluor counter: 19557*; Anthrax LF prot: 19; Mtb FBA inh conf: 36*; GDH-TPI counter-2: 35*

How did Cc1ccc(S(=O)(=O)c2nc(-c3cccs3)oc2NCCCN(C)C)cc1 do in these assays?
GDH-TPI counter-1: 9; FBA Mtb inh: 5; BoNT A protease: -1; BoNT F protease: -6; Autofluor counter: 2158; Anthrax LF prot: -2

What do the screens show for `Cc1cc(=O)oc2cc(NC(=S)NNC(=O)c3c(Cl)cnn3C)ccc12`?
GDH-TPI counter-1: 35*; FBA Mtb inh: 83*; BoNT A protease: -3; BoNT F protease: -6; Autofluor counter: 6411; Anthrax LF prot: 0; Mtb FBA inh conf: 43*; GDH-TPI counter-2: 28*

What do the screens show for `CCCCNC(=O)c1cc2cc(CC)ccc2[nH]1`?
GDH-TPI counter-1: 11; FBA Mtb inh: 31*; Mtb FBA inh conf: 79*; GDH-TPI counter-2: 65*

How did CC(C)c1cc(NCCCN2CCOCC2)n2c(nc3ccccc32)c1C#N do in these assays?
GDH-TPI counter-1: 6; FBA Mtb inh: 51*; BoNT A protease: 0; BoNT F protease: -2; Autofluor counter: 10101; Anthrax LF prot: 6; Mtb FBA inh conf: 169*; GDH-TPI counter-2: 129*

How did CN(Cc1ccco1)c1ncnc2ccc(-c3ccc4c(ccn4C)c3)cc12 do in these assays?
GDH-TPI counter-1: 23; FBA Mtb inh: 7; BoNT A protease: 6; BoNT F protease: -116; Autofluor counter: 2404; Anthrax LF prot: -91

Results for O=C(N/N=C/c1ccccc1F)c1cc2c(ccc3ccccc32)o1 ?
GDH-TPI counter-1: 13; FBA Mtb inh: 30*; BoNT A protease: -1; BoNT F protease: 3; Autofluor counter: 5714; Anthrax LF prot: -1; Mtb FBA inh conf: 54*; GDH-TPI counter-2: 36*

Results for C[C@H](CO)N1C[C@H](C)[C@@H](CN(C)Cc2ccc3cccnc3c2)OCc2cnnn2CCCC1=O ?
GDH-TPI counter-1: 1; FBA Mtb inh: 2; BoNT A protease: 0; BoNT F protease: 4; Autofluor counter: 3427; Anthrax LF prot: -6

Assay outcomes (PubChem)
